Results published in the supplement of paper PMC7156485.
± gives the standard deviation of the averaged measurements.

Legend:
Details in all cases: concentration: 10 µM; 24 h
HCC1569 [1] = assay: cell number relative to DMSO (% of DMSO); higher = more cells (less growth inhibition / toxicity)
Procedure, shortened: (§1)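 For HCC1569 and TDF cells, compounds at 10 µM were applied for 24 h at 37 °C in triplicate in 384-well plates. Cells were fixed in 3.7% formaldehyde, stained for H1.0 and with DAPI, and imaged at ×10 over six fields per well. The endpoint, H1.0 nuclear intensity or cell number, is shown as percent of the plate control using the median of replicates. Positional effects were smoothed for HCC1569 only.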

TDF [2] = assay: as above
Procedure, shortened: as §1

TDF [3] = assay: H1.0 immunofluorescence intensity relative to DMSO (% of DMSO); higher = stronger H1.0 induction, active = 120 or more
Procedure, shortened: as §1

HCC1569 [4] = assay: H1.0 immunofluorescence intensity relative to DMSO (% of DMSO); higher = stronger H1.0 induction, active = 140 or more
Procedure, shortened: as §1
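Wherever H1.0 immunofluorescence intensity relative to DMSO is given: TDF is a line of transformed human dermal fibroblasts of mesenchymal origin.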
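Wherever cell number relative to DMSO is given: TDF denotes transformed human dermal fibroblasts of mesenchymal origin.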

C[C@H]1C[C@H]2[C@@H]3CCC4=CC(=O)C=C[C@]4(C)[C@@]3(F)[C@@H](O)C[C@]2(C)[C@@]1(O)C(=O)COP(=O)([O-])[O-].[Na+].[Na+]
cell number (HCC1569 [1]): 97.2 | cell number (TDF [2]): 106 | H1.0 immunofluorescence intensity (TDF [3]): 83.8 (inactive) | H1.0 immunofluorescence intensity (HCC1569 [4]): 111 (inactive)

CCCCCCCCC=CCCCCCCCC(=O)O [Oleic Acid]
cell number (HCC1569 [1]): 105 | cell number (TDF [2]): 103 | H1.0 immunofluorescence intensity (TDF [3]): 91.8 (inactive) | H1.0 immunofluorescence intensity (HCC1569 [4]): 87.8 (inactive)

CCCCCCCCCCCCCCCC(=O)OCC=C(C)C=CC=C(C)C=CC1=C(C)CCCC1(C)C [Retinyl palmitate]
cell number (HCC1569 [1]): 101 | cell number (TDF [2]): 99.2 | H1.0 immunofluorescence intensity (TDF [3]): 93.8 (inactive) | H1.0 immunofluorescence intensity (HCC1569 [4]): 101 (inactive)

CCC1OC(=O)C(C)C(OC2CC(C)(OC)C(O)C(C)O2)C(C)C(OC2OC(C)CC(N(C)C)C2O)C(C)(O)CC(C)C(=NOCOCCOC)C(C)C(O)C1(C)O (configuration not stated) [Roxithromycin]
cell number (HCC1569 [1]): 106 | cell number (TDF [2]): 98.4 | H1.0 immunofluorescence intensity (TDF [3]): 95.2 (inactive) | H1.0 immunofluorescence intensity (HCC1569 [4]): 92.1 (inactive)

Nc1cccc(-c2cc3c(Oc4cccc(O)c4)ncnc3[nH]2)c1 [GSK3b Inhibitor XII, TWS119]
cell number (HCC1569 [1]): 60.2 | cell number (TDF [2]): 55 | H1.0 immunofluorescence intensity (TDF [3]): 112 (inactive) | H1.0 immunofluorescence intensity (HCC1569 [4]): 214 (active)

COC(=O)C1C(O)CCC2CN3CCc4c([nH]c5ccccc45)C3CC21 (configuration not stated) [Corynanthine]
cell number (HCC1569 [1]): 106 | cell number (TDF [2]): 94.3 | H1.0 immunofluorescence intensity (TDF [3]): 102 (inactive) | H1.0 immunofluorescence intensity (HCC1569 [4]): 95.3 (inactive)

CCCCCCC=CCCCCCCCCC(=O)O [10(E)-Heptadecenoic acid]
cell number (HCC1569 [1]): 97.6 | cell number (TDF [2]): 95.4 | H1.0 immunofluorescence intensity (TDF [3]): 98.4 (inactive) | H1.0 immunofluorescence intensity (HCC1569 [4]): 98.8 (inactive)

CCCCCC(O)C=CC1C(O)CC(O)C1CC(=O)CCCCC(=O)O (configuration not stated) [6-Keto-prostaglandin F1a]
cell number (HCC1569 [1]): 101 | cell number (TDF [2]): 91.3 | H1.0 immunofluorescence intensity (TDF [3]): 102 (inactive) | H1.0 immunofluorescence intensity (HCC1569 [4]): 108 (inactive)

CC1OC(OC2C(Oc3cc(O)c4c(c3)OC(c3ccc(O)cc3)CC4=O)OC(CO)C(O)C2O)C(O)C(O)C1O (configuration not stated) [Naringin]
cell number (HCC1569 [1]): 103 | cell number (TDF [2]): 99 | H1.0 immunofluorescence intensity (TDF [3]): 96.2 (inactive) | H1.0 immunofluorescence intensity (HCC1569 [4]): 86.1 (inactive)

Cc1ccc(S(=O)(=O)NC(Cc2ccccc2)C(=O)CCl)cc1 [N-p-Tosyl-L-phenylalanine chloromethyl ketone]
cell number (HCC1569 [1]): 85.5 | cell number (TDF [2]): 84.6 | H1.0 immunofluorescence intensity (TDF [3]): 102 (inactive) | H1.0 immunofluorescence intensity (HCC1569 [4]): 113 (inactive)

CC(=O)OC1(C(C)=O)CCC2C3C=C(C)C4=CC(=O)CCC4(C)C3CCC21C (configuration not stated) [Megestrol Acetate]
cell number (HCC1569 [1]): 106 | cell number (TDF [2]): 96.9 | H1.0 immunofluorescence intensity (TDF [3]): 98.9 (inactive) | H1.0 immunofluorescence intensity (HCC1569 [4]): 104 (inactive)

NC(=O)c1ccc(N(C(N)=O)c2c(F)cccc2F)nc1-c1ccc(F)cc1F
cell number (HCC1569 [1]): 105 | cell number (TDF [2]): 104 | H1.0 immunofluorescence intensity (TDF [3]): 94.8 (inactive) | H1.0 immunofluorescence intensity (HCC1569 [4]): 90.2 (inactive)

CCCN(CCC)CC1CCCCN1CCNC(=O)N1c2ccccc2C(=O)Nc2cccnc21 (configuration not stated)
cell number (HCC1569 [1]): 98.5 | cell number (TDF [2]): 112 | H1.0 immunofluorescence intensity (TDF [3]): 87.8 (inactive) | H1.0 immunofluorescence intensity (HCC1569 [4]): 100 (inactive)

CCN(CC)CCOC(=O)c1ccc(N)cc1.Cl [Procaine hydrochloride]
cell number (HCC1569 [1]): 105 | cell number (TDF [2]): 100 | H1.0 immunofluorescence intensity (TDF [3]): 91.3 (inactive) | H1.0 immunofluorescence intensity (HCC1569 [4]): 97.8 (inactive)

CC1c2cccc(O)c2C(O)=C2C(=O)C3(O)C(O)=C(C(N)=O)C(=O)C(N(C)C)C3C(O)C21.Cl (configuration not stated) [Doxycycline hydrochloride]
cell number (HCC1569 [1]): 96.5 | cell number (TDF [2]): 107 | H1.0 immunofluorescence intensity (TDF [3]): 96.9 (inactive) | H1.0 immunofluorescence intensity (HCC1569 [4]): 105 (inactive)

CCN1C(=CC(C)=O)Sc2ccc(OC)cc21 [Cdc2-Like Kinase Inhibitor, TG003]
cell number (HCC1569 [1]): 97.3 | cell number (TDF [2]): 112 | H1.0 immunofluorescence intensity (TDF [3]): 89.5 (inactive) | H1.0 immunofluorescence intensity (HCC1569 [4]): 119 (inactive)

C=CCCCCCCCCCC(=O)O [11-Dodecenoic acid]
cell number (HCC1569 [1]): 97.4 | cell number (TDF [2]): 98.7 | H1.0 immunofluorescence intensity (TDF [3]): 102 (inactive) | H1.0 immunofluorescence intensity (HCC1569 [4]): 103 (inactive)

NCC1CCC(C(=O)O)CC1 (configuration not stated) [Tranexamic acid]
cell number (HCC1569 [1]): 99.5 | cell number (TDF [2]): 104 | H1.0 immunofluorescence intensity (TDF [3]): 87.9 (inactive) | H1.0 immunofluorescence intensity (HCC1569 [4]): 111 (inactive)

COc1ccc(-c2ccc3c(N4CCOCC4)nc(N4CC(C)OC(C)C4)nc3n2)cc1CO (configuration not stated)
cell number (HCC1569 [1]): 73 | cell number (TDF [2]): 78.1 | H1.0 immunofluorescence intensity (TDF [3]): 87.6 (inactive) | H1.0 immunofluorescence intensity (HCC1569 [4]): 164 (active)

O=C1CCC(N2C(=O)c3ccccc3C2=O)C(=O)N1 (racemic)
cell number (HCC1569 [1]): 103 | cell number (TDF [2]): 108 | H1.0 immunofluorescence intensity (TDF [3]): 99.5 (inactive) | H1.0 immunofluorescence intensity (HCC1569 [4]): 99.3 (inactive)

CCCCCCCCCCCCCCCC(=O)NCCO [Palmitoylethanolamide]
cell number (HCC1569 [1]): 104 | cell number (TDF [2]): 101 | H1.0 immunofluorescence intensity (TDF [3]): 92.4 (inactive) | H1.0 immunofluorescence intensity (HCC1569 [4]): 90.6 (inactive)

Cl.O=S(=O)(c1cccc2c(I)cccc12)N1CCCNCC1
cell number (HCC1569 [1]): 105 | cell number (TDF [2]): 116 | H1.0 immunofluorescence intensity (TDF [3]): 99.4 (inactive) | H1.0 immunofluorescence intensity (HCC1569 [4]): 89.8 (inactive)

NC(N)=NC(CCC(=O)O)C(=O)O (stereo not drawn) [alpha-Guanidinoglutaric acid]
cell number (HCC1569 [1]): 104 | cell number (TDF [2]): 108 | H1.0 immunofluorescence intensity (TDF [3]): 92.6 (inactive) | H1.0 immunofluorescence intensity (HCC1569 [4]): 86.2 (inactive)

CN(C)c1nc(N(C)C)nc(N(C)C)n1 [Altretamine]
cell number (HCC1569 [1]): 103.1 ± 0.68 | cell number (TDF [2]): 108.4 ± 0.31 | H1.0 immunofluorescence intensity (TDF [3]): 100 (inactive) | H1.0 immunofluorescence intensity (HCC1569 [4]): 113 (inactive)

Br.CN1C2CCC1CC(OC(=O)C(O)c1ccccc1)C2 (racemic) [DL-Homatropine hydrobromide]
cell number (HCC1569 [1]): 106 | cell number (TDF [2]): 109 | H1.0 immunofluorescence intensity (TDF [3]): 91.5 (inactive) | H1.0 immunofluorescence intensity (HCC1569 [4]): 85.8 (inactive)

O=C([O-])C=CC(O)c1ccc(Cl)cc1.[Na+] (configuration not stated)
cell number (HCC1569 [1]): 105 | cell number (TDF [2]): 97.4 | H1.0 immunofluorescence intensity (TDF [3]): 95.7 (inactive) | H1.0 immunofluorescence intensity (HCC1569 [4]): 92.9 (inactive)

CC1(C)CCC(C)(C)c2cc(C(=O)Nc3ccc(C(=O)O)cc3)ccc21
cell number (HCC1569 [1]): 101 | cell number (TDF [2]): 104 | H1.0 immunofluorescence intensity (TDF [3]): 91.8 (inactive) | H1.0 immunofluorescence intensity (HCC1569 [4]): 109 (inactive)

CN(C)CCOc1ccc(C(=C(CCCl)c2ccccc2)c2ccccc2)cc1 [Toremifene]
cell number (HCC1569 [1]): 97.2 | cell number (TDF [2]): 104 | H1.0 immunofluorescence intensity (TDF [3]): 102 (inactive) | H1.0 immunofluorescence intensity (HCC1569 [4]): 122 (inactive)

O=[N+]([O-])c1ccc(S(=O)(=O)NCc2ccccc2)c([N+](=O)[O-])c1 [N-Benzyl-2,4-dinitrobenzenesulfonamide]
cell number (HCC1569 [1]): 79 | cell number (TDF [2]): 58.4 | H1.0 immunofluorescence intensity (TDF [3]): 117 (inactive) | H1.0 immunofluorescence intensity (HCC1569 [4]): 123 (inactive)

CCc1[nH]c(-c2ccc(OC)cc2)nc1-c1ccncc1
cell number (HCC1569 [1]): 98.5 | cell number (TDF [2]): 99.6 | H1.0 immunofluorescence intensity (TDF [3]): 97 (inactive) | H1.0 immunofluorescence intensity (HCC1569 [4]): 120 (inactive)

CCCCCCCCCCCCCC=CC(O)C(N)CO (configuration not stated) [Sphingosine]
cell number (HCC1569 [1]): 103 ± 4.4 | cell number (TDF [2]): 101 ± 6.5 | H1.0 immunofluorescence intensity (TDF [3]): 96.9 (inactive) | H1.0 immunofluorescence intensity (HCC1569 [4]): 98.4 (inactive)

CC(CC(c1ccccc1)c1ccccc1)NC(C)(C)C.Cl (configuration not stated) [N-(tert-butyl)-4,4-diphenyl-2-butanamine hydrochloride]
cell number (HCC1569 [1]): 97.9 | cell number (TDF [2]): 97.5 | H1.0 immunofluorescence intensity (TDF [3]): 99.1 (inactive) | H1.0 immunofluorescence intensity (HCC1569 [4]): 101 (inactive)

O=C(O)c1cc(O)ccc1O [Gentisic acid]
cell number (HCC1569 [1]): 104 | cell number (TDF [2]): 100 | H1.0 immunofluorescence intensity (TDF [3]): 98.5 (inactive) | H1.0 immunofluorescence intensity (HCC1569 [4]): 93.5 (inactive)

CC1CCN=C(N)S1.Cl (racemic)
cell number (HCC1569 [1]): 98.5 | cell number (TDF [2]): 103 | H1.0 immunofluorescence intensity (TDF [3]): 108 (inactive) | H1.0 immunofluorescence intensity (HCC1569 [4]): 100 (inactive)

CCn1c(=O)[nH]c2cc(Cl)c(Cl)cc21
cell number (HCC1569 [1]): 99.9 | cell number (TDF [2]): 94.4 | H1.0 immunofluorescence intensity (TDF [3]): 99.5 (inactive) | H1.0 immunofluorescence intensity (HCC1569 [4]): 95.7 (inactive)

NCCCC(=O)O
cell number (HCC1569 [1]): 109 | cell number (TDF [2]): 106 | H1.0 immunofluorescence intensity (TDF [3]): 108 (inactive) | H1.0 immunofluorescence intensity (HCC1569 [4]): 96.5 (inactive)

CC(C)CC(NC(=O)C(Cc1c[nH]c2ccccc12)NC(=O)C(Cc1ccc(O)cc1)NC(=O)C(CO)NC(=O)C(Cc1c[nH]c2ccccc12)NC(=O)C(Cc1cnc[nH]1)NC(=O)C1CCC(=O)N1)C(=O)NC(CCCN=C(N)N)C(=O)N1CCCC1C(=O)NCC(N)=O (configuration not stated) [Triptorelin]
cell number (HCC1569 [1]): 107 | cell number (TDF [2]): 89.6 | H1.0 immunofluorescence intensity (TDF [3]): 97.7 (inactive) | H1.0 immunofluorescence intensity (HCC1569 [4]): 103 (inactive)

CNCC(O)c1ccc(O)c(O)c1.O=C(O)C(O)C(O)C(=O)O (single isomer, unassigned; (-)) [(-)-Epinephrine bitartrate]
cell number (HCC1569 [1]): 100 | cell number (TDF [2]): 107 | H1.0 immunofluorescence intensity (TDF [3]): 90.8 (inactive) | H1.0 immunofluorescence intensity (HCC1569 [4]): 82.3 (inactive)
